Test results taken from PubChem BioAssay (NCATS).
Records with an inconclusive call do not appear. Calls of active or inactive are those of the source. Calls come from the whole dose curve; as a rule, active = well fitted inhibition curve with a large enough effect; inconclusive = small, poorly fitted or top-dose-only effect; inactive = flat fitted curve, though single readings scatter.

Key:
[1] = Drug repurposing screens with cells derived from glioblastoma tumor samples (AID 1345199); conditions: GBM patient neurospheres viability, ATP luminescence, 48 h; note: nearly all actives have a fitted effect of over 40% in size
Outline: (§1)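 Primary testing used CD133+ neurospheres from four GBM patients, seven concentrations, 48 h exposure and ATP-based viability; confirmation added three slower-growing patient lines.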

astro = control astrocytes; assay: as above; conditions: viability, ATP luminescence, 48 h; series mostly up to 45.9 µM
Outline: as §1

[2] = at 45.9 µM (top of the series), tumour line B
[3] = at 45.9 µM (top of the series), tumour line D
[4] = at 46.1 µM (top of the series), tumour line C
% is set by controls: 0 for no effect and ±100 for the full control effect.

N=C(N)c1ccc(/C=C/c2ccc(C(=N)N)cc2O)cc1
inactive: activity, negative = cell killing [1, 2] -18.3% | activity, negative = cell killing [1, 3] -9.46% | activity, negative = cell killing [1, 4] -14.7% | Potency (astro)

CCCCCCCCCCCC(=O)OC[C@@H](O)C1OC[C@H](O)[C@H]1O (some centres undefined)
inactive: activity, negative = cell killing [1, 2] -6.52% | activity, negative = cell killing [1, 3] -10.2% | activity, negative = cell killing [1, 4] -22.6% | Potency (astro)

CC(C)(C)NCC(O)c1ccc(O)c(CO)n1 (centres undefined)
inactive: activity, negative = cell killing [1, 2] -4.38% | activity, negative = cell killing [1, 3] 7.95% | activity, negative = cell killing [1, 4] -15% | Potency (astro)

FC(F)(F)C(F)(F)C(F)(F)C(F)(F)C(F)(F)C(F)(F)F
inactive: activity, negative = cell killing [1, 2] -7.96% | activity, negative = cell killing [1, 3] -23% | activity, negative = cell killing [1, 4] -26.4% | Potency (astro)

CCCCC/C=C\CCC(=O)N[C@H]1[C@H](Oc2c3cc4cc2Oc2ccc(cc2Cl)[C@@H](O[C@@H]2O[C@H](CO)[C@@H](O)[C@H](O)[C@H]2NC(C)=O)[C@@H]2NC(=O)[C@H](NC(=O)[C@@H]4NC(=O)[C@H]4NC(=O)[C@@H](Cc5ccc(c(Cl)c5)O3)NC(=O)[C@H](N)c3ccc(O)c(c3)Oc3cc(O)cc4c3)c3ccc(O)c(c3)-c3c(O[C@H]4O[C@H](CO)[C@@H](O)[C@H](O)[C@@H]4O)cc(O)cc3[C@@H](C(=O)O)NC2=O)O[C@H](CO)[C@@H](O)[C@@H]1O
inactive: activity, negative = cell killing ([1]; at 20 µM (top of the series), tumour line C) -16.8% | activity, negative = cell killing ([1]; at 21.2 µM (top of the series), tumour line B) -7.38% | activity, negative = cell killing ([1]; at 21.2 µM (top of the series), tumour line D) -14.2% | Potency (astro)

CCCCCCCCCCCCCCCC(=O)OC[C@@H](O)[C@H]1OC[C@H](O)[C@H]1O
inactive: activity, negative = cell killing [1, 2] -4.52% | activity, negative = cell killing [1, 3] 10.4% | activity, negative = cell killing [1, 4] -6.66% | Potency (astro)
